Screening results (PubChem BioAssay)
A selection: hits, their analogues and other compounds. The true share with any hit is near 6.6%.
GDH-TPI counter: counter-screen for M. tuberculosis FBA inhibitors: GDH-TPI coupled enzymes; GDH-TPI coupled enzyme counterscreen, NADH absorbance; inhibition, % at 4.8 µM; 1.2% of 360,000 active; AID 588335; in the data active means inhibition above about 30%
BoNT F protease: inhibitors of Botulinum neurotoxin F light chain protease. Multiplex microsphere protease cleavage assay, flow cytometry. inhibition, % at 10 µM. 0.22% of 360,000 active. AID 588497; in the data active means inhibition above about 35%, passing the limit was not always enough; inconclusive means no clear call, values can overlap the other calls
Mtb FBA inh: inhibitors of M. tuberculosis fructose-bisphosphate aldolase; inhibition, % at 1 µM; P9WQA3; purified M. tuberculosis FBA, fluorescence read-out; AID 588726; 2.3% of 360,000 active; in the data active means inhibition above about 27%
Anthrax LF inh2: anthrax lethal factor protease inhibition | multiplex microsphere protease cleavage assay, LF | inhibition, % at 10 µM | 0.12% of 360,000 active | AID 588501
BoNT A protease: BoNT A light chain protease inhibition | multiplex microsphere protease substrate cleavage, flow cytometry | inhibition, % at 10 µM | 0.17% of 360,000 active
Autofluor counter: compound fluorescence in toxin protease inhibitor counterscreen | compound autofluorescence counterscreen, microsphere flow cytometry; active compounds read high | fluorescence intensity (no concentration beside the values) | 3.1% of 360,000 active | AID 624483; in the data active means fluorescence intensity above about 16000; inconclusive means no clear call, values can overlap the other calls
Of the large screens only hits and unclear results are named; the others gave an inactive call. Unless noted, no stated cut-off is given here; in the data, active means inhibition above about 30%; inconclusive means no clear call, values can overlap the other calls; inactive means below that.

CCC(CC)C(=O)OCC(=O)Nc1cc(OC)c([N+](=O)[O-])cc1C	none
O=C(NC1CCN(C(=S)NCc2ccco2)CC1)c1cccc(F)c1	none
Cc1ccc(S(=O)(=O)CS(=O)(=O)c2ccc(C)cc2)cc1	none
COc1ccc(-c2ccc(-c3nnn(CC(C)=O)n3)cc2)cc1	Autofluor counter 22673
CCN1CCn2c3c(c4cccc(C)c42)CCCC31 (stereo not drawn)	none
COc1cc(/C=N/NC(=S)Nc2cccc(S(=O)(=O)N(C)C)c2)ccc1O	GDH-TPI counter 45
COc1ccc(/C=C/c2nc3ccccc3n2C)cc1	GDH-TPI counter 64.6
COc1cc(/C=N/NC(=O)CSc2nc3ccccc3n2C)cc(OC)c1OC	none
CC(C)COC(=O)c1cc(-c2ccc(/C=N/n3cnnc3)o2)ccc1Cl	Autofluor counter 22229
CC(=O)Nc1cccc(OCC(O)Cn2cnc3ccccc32)c1 (stereo not drawn)	BoNT A protease inconclusive, Autofluor counter 22621
CN(CC(=O)Nc1ccc(Cl)c(C(F)(F)F)c1)C(=O)c1ccccc1SCC(=O)N1CCCC1	none
CC(OC1=CC(=O)CCC1)C(=O)c1ccccc1 (stereo not drawn)	Autofluor counter 20377
CCc1cc(=O)oc2c3c(cc(OCC(=O)NCCC(=O)O)c12)OC(C)(C)CC3	Mtb FBA inh 177.0
CC1=C(O)C(=O)C(C2=C(O)C(=O)C(C)=C(O)C2=O)=C(O)C1=O	GDH-TPI counter 49
Cc1ccc2[nH]c(=O)c3cc(C(=O)NCCC(C)C)sc3c2c1	BoNT F protease 41
CC1(C)NC(=O)N(CCOCCSc2ccccc2)C1=O	Autofluor counter 24307
O=C(Cn1ccc2ccccc2c1=O)N1CCN(Cc2ccc3c(c2)OCO3)CC1	none
COc1ccc(OC)c(NC(=S)NCCN2CCOCC2)c1	none
COc1ccc(C)cc1S(=O)(=O)Nc1cccc(C)c1	none
CC(=O)Nc1nc(C)c(Oc2ccccc2)c(=O)[nH]1	Autofluor counter 20911
NCCCCc1ccc2ccc3cccc4ccc1c2c34	Autofluor counter inconclusive
Cc1c(CNC(=O)C2CC2)c(-n2cccc2)n(Cc2ccccc2)c1C	none
Cc1ccc(C(=O)n2nc(C#N)c(C#N)c2N)cc1	none
Nc1ncnc2c1ncn2[C@@H]1O[C@H](CCC(=O)NCc2ccccc2)[C@@H](O)[C@H]1O	none (no result: GDH-TPI counter)
COc1ccc(CNC(=O)CN2C(=O)C3CCCN3c3ncc(Cl)cc32)cc1 (stereo not drawn)	BoNT A protease inconclusive, Autofluor counter 21975
COc1ccc(S(=O)(=O)Cc2ccc(C(=O)NC3CCCCCC3)o2)cc1	none
O=C(O)CC1S/C(=N/N=C/c2ccc(-c3ccc(Cl)cc3[N+](=O)[O-])o2)NC1=O (stereo not drawn)	GDH-TPI counter 32.5
CC(=O)c1ccc(N(C)C)cc1	none
COCCCn1c(C(=O)Nc2ccc3c(c2)OCO3)cc2c(=O)n3ccccc3nc21	none
c1cncc(Nc2nc(-c3ccncc3)cs2)c1	Autofluor counter 18714
COc1ccc(/C=C/C(=O)O/N=C(\N)c2ccccc2)cc1OC	GDH-TPI counter 40
Cc1ccc(N=c2c([N+](=O)[O-])nn(-c3ccccc3)n2O)c(C)c1	Autofluor counter 17460
C/C(=N\NC(=O)c1ccc(NS(=O)(=O)c2cccs2)cc1)c1ccncc1	GDH-TPI counter 32
COC(=O)c1ccc(NC(=O)CCc2c(C)nc3ncnn3c2C)cc1	Autofluor counter 22498
CCOC(=O)N1CCN(S(=O)(=O)c2ccc3c(c2)oc(=O)n3C)CC1	none
Cn1c(=O)oc2cc(S(=O)(=O)NCCC(=O)N3CCN(c4ccccc4)CC3)ccc21	none
Cc1cc(=S)cc(C)n1CCO	none
Cc1cccc(NS(=O)(=O)c2nnc(NC(=O)c3ccc(C)c(C)c3)s2)c1	none
Cc1ccc(S(=O)(=O)NC(C(=O)Oc2ccc3c(C)c(Cl)c(=O)oc3c2)c2ccccc2)cc1 (stereo not drawn)	Mtb FBA inh active
O=C(O)c1ccccc1NC(=O)c1ccccc1Nc1ccccc1	none
Brc1ccc(-c2nn3c(-c4ccco4)nnc3s2)o1	BoNT A protease inconclusive, Autofluor counter 22193
COc1ccc(C)cc1NCc1cccc(OC)c1OC	Autofluor counter 22091
CS(=O)(=O)N1CCCC(C(=O)Nc2ccc(F)cc2F)C1 (stereo not drawn)	none
Cc1ccccc1-n1c(O)c(/C=N/NC(=O)c2ccccc2O)c(=O)[nH]c1=S	GDH-TPI counter 31
CCO/N=C(\C)c1c(O)c2ccccc2n(C)c1=O	none
CCc1ccc(/C=N/NC(=O)c2cc(C)on2)s1	GDH-TPI counter 32
Cc1ccc(-c2nc3ccccc3c(=O)n2-c2cccnc2)cc1	none
CCOc1ccc(C(=O)OCC(=O)N2CCCC2)cc1OCC	none
CCOc1ccc(NC(=O)CN(C)C(=O)CCCOc2ccc(Cl)c(C)c2)cc1OCC	none
C=C1c2ccccc2NC(=S)N1Cc1ccc2c(c1)OCO2	none
COC(=O)Cc1c[nH]c2cccc(OCC(O)CN(Cc3ccc([N+](=O)[O-])cc3)C(C)(C)C)c12 (stereo not drawn)	Autofluor counter 24016
CN(c1nc2ccccc2n2c(C3CC3)nnc12)S(=O)(=O)c1ccccc1	none
O=C(CN1C(=O)COc2ccccc21)N(Cc1cccnc1)Cc1cccc(F)c1	BoNT A protease inconclusive, Autofluor counter 16903
CC(C)CCOC(=O)C1C(c2ccccc2)C(C(=O)O)C1c1ccccc1 (stereo not drawn)	Autofluor counter 25168
CCOC(=O)CC(=O)CSc1nc2c(c(-c3cccs3)c1C#N)CCC2	none
Cc1ccccc1OCCOC(=O)c1ccc(S(=O)(=O)N2CCCC2)cc1	none
CCCCNC(=O)CSc1nc(Cc2ccccc2)nc2ccccc12	none
Cc1c(OC(C(=O)O)c2ccccc2)ccc2c1oc(=O)c1ccccc12 (stereo not drawn)	Mtb FBA inh 139
COCCNC(=O)CSc1nc2ccc(N3CCOCC3)cc2c(=O)n1Cc1ccc(OC)cc1	none
CCNC(=O)C1CCCN(C(=O)c2ccc3c(c2)CCO3)CC1 (stereo not drawn)	none
CCOC(=O)c1cc2c(=O)n3ccccc3nc2n(C(C)C)c1=NC(=O)c1c(-c2ccccc2Cl)noc1C	BoNT A protease 39
COc1ccc(NS(=O)(=O)c2cccs2)cc1S(=O)(=O)N1CCCCC1	none
CCc1c(C)c2ccc(O)c(CN(C)C)c2oc1=O	Mtb FBA inh active, Autofluor counter 22113
Oc1ccc(C=NNC(=S)Nc2cccnc2)nc1	GDH-TPI counter 50
O=CN(/C=C1\Sc2ccccc2C1=O)Cc1ccccc1	Autofluor counter 22692
Cc1cc(Br)ccc1NC(=O)CN(C)C(=O)C1CCN(C(=O)c2ccc(Cl)cc2)CC1	none
Cc1cccc(OCc2nnc(SCC(=O)NC3CCCC3)n2C)c1	none
